Inconclusive results are not listed. A number with no mark means an inactive call. Calls of active or inactive are those of the source. The call rests on the fitted dose curve; in most records, active means well fitted cell-killing curve with a large enough effect in the repeat runs; inconclusive means weak or mixed curves, or effect the other way; inactive means flat fitted curve, though single readings scatter.
Test: Human pregnane X receptor (PXR) small molecule agonists, qHTS cell viability counter screen (AID 1346977); further: nearly all actives have a fitted effect of over 50% in size
Details: PXR-Luc HepG2 viability, CellTiter-Fluor, 24 h; series mostly up to 92.4 µM; activity change, negative = cytotoxicity: at the top concentration
Source text: U.S. Tox21 Program National Center for Advancing Translational Sciences [NCATS] NIH Chemical Genomics Center [NCGC] U.S. Environmental Protection Agency [EPA] National Institutes of Environmental Health Sciences [NIEHS] National Toxicology Program [NTP] U.S. Food and Drug Administration [FDA] Tox21 Assay Overview: The human pregnane X receptor (hPXR) regulates the expression of several drug metabolizing enzymes and induction of these proteins is a major mechanism for developing drug resistance in cancer. One such key enzyme catalyzing the drug metabolism is cytochrome P450 3A4 (CYP3A4). Changes in CYP3A4 expression affect drug metabolism, thereby reducing the therapeutic efficacy and altering toxicological response to a drug and which finally causes adverse drug interaction. To screen Tox21 libraries for compounds that activate hPXR-mediated CYP3A4 gene expression, PXR-Luc HepG2 cells were used. Also cytotoxicity of the compounds was tested in parallel by measuring the cell viability using CellTiter-Fluor assay system in the same wells.
Tox21 Assay Protocol Summary: PXR-Luc HepG2 cells were dispensed at 2,000 per well in 5uL of assay medium containing 5% charcoal-stripped FBS into white solid bottom 1536-well plates (Corning Life Sciences, Corning, NY) using a Multidrop Combi (Thermo Scientific, Waltham, MA) dispenser. The assay plates were incubated at 37 C and 5% CO2 for 5hr, and then 23nL of compounds dissolved in DMSO and positive control were transferred using a Pintool station (Wako, San Diego, CA). The assay plates were incubated at 37C and 5% CO2 for 24hr. For cytotoxicity read, after 23hr incubation at 37C, 1uL CellTiter-Fluor reagent (Promega Corporation, Madison, WI) was added to each well of the assay plates using Flying Reagent Dispenser (FRD, Aurora Discovery, San Diego, CA). After 1hr incubation at 37C and 5% CO2, the fluorescence signal was quantified using a ViewLux plate reader (PerkinElmer, Shelton, CT).
On the % scale 0 is the no-effect control and ±100 the full control effect; potency means the concentration at half of the fitted maximal effect.

Compound | activity change, negative = cytotoxicity | Potency
CCCCCO | 3.34% | –
Cc1ccc(NC(=O)c2ccc(CN3CCN(C)CC3)cc2)cc1Nc1nccc(-c2cccnc2)n1 | – | 23.7 µM (active)
C1=COCCC1 | 12.6% | –
CCCCCCCCCCCCCCCCC(=O)O | -1.47% [at 42.5 µM] | –
CCc1ccc2c(c1)C(=O)c1ccccc1C2=O | -20.8% | –
CC(C(=O)O)c1ccc2c(c1)Cc1cccnc1O2 (stereo not given) | 5.35% [at 42.5 µM] | –
CCCCC(CC)COCCC#N (stereo not given) | 9.59% | –
CC(C)(O)C(=O)O | 0.13% | –
O=C1CCCN1CCO | -5.17% | –
Cc1nc(C)c(C)nc1C | 16.6% | –
COc1ccc(/C(C)=C/C(=O)O)c(OC)c1 | 13% [at 42.5 µM] | –
C=C[Si](OCC)(OCC)OCC | -2.9% | –
CC(C)Oc1ccccc1O | 14.7% | –
C=CC(=O)NC(C)(C)C | 9.28% | –
CCCc1ccc(OC)cc1 | -0.397% | –
C(/C=C/C=C/Nc1ccccc1)=Nc1ccccc1 | 16.6% | –
CCC(C)CCCC(C)(C)O (stereo not given) | -1.2% | –
CCC(C(=O)O)c1ccc(N2Cc3ccccc3C2=O)cc1 (stereo not given) | 21.1% [at 42.5 µM] | –
CC/C=C/CCO | 9.51% | –
CC(C)CC(C)(C)C | -0.767% | –

Compound | activity change, negative = cytotoxicity | Potency
N#C[C@@H]1CC(F)(F)CN1C(=O)CNC1CC2CCC(C1)N2c1ncccn1 (stereo not given in full) | 34.3% | –
CC(C)Cc1nccs1 | 5.3% | –
CC(C)(C)NCC(O)COc1ccc(NC(=O)NC2CCCCC2)cc1 (stereo not given) | 1.28% [at 42.5 µM] | –
C[Si](C)(C)O[Si](C)(C)O[Si](C)(C)C | 4.08% | –
CC(C)=CCC[C@H](C)CCO | 5.56% | –
CC(=O)Nc1ccccc1O | 0.485% | –
Cc1c(Cl)cccc1Nc1ccccc1C(=O)O | 0.657% [at 42.5 µM] | –
CC(=O)Oc1cccc2c1C(=O)c1c(OC(C)=O)cc(C(=O)O)cc1C2=O | – | 29.8 µM (active)
Cc1ccc(Cl)c(OCC(O)CNC(C)(C)C)c1 (stereo not given) | -15.4% [at 42.5 µM] | –
O=C(O)COCC(=O)O | 2.76% | –
Cc1cc(C)n(CO)n1 | -2.51% | –
CCCCCCCCOCCCN | – | 61.1 µM (active)
O=C(O)c1ccccc1[N+](=O)[O-] | 0.09% | –
CCCCCCCCCCCCSCCOCCO | 15.7% [at 42.5 µM] | –
OCCCO | 4.93% | –
C[C@]12CCC(=O)C=C1[C@@H]1C[C@@H]1[C@H]1[C@@H]3[C@@H]4C[C@@H]4[C@@]4(CCC(=O)O4)[C@@]3(C)CC[C@@H]12 | -16.4% [at 42.5 µM] | –
C/C(=C\C(C)CC(C)CC(C)C)C1CC(=O)OC1=O (stereo not given) | 2.48% | –
CCCC(=O)OCCC(C)C | -4.71% | –
NC(=O)c1ccccc1C(N)=O | -0.032% | –
CCC(CC)C(=O)O | 6.35% | –

Reference: PubChem BioAssay (Tox21)
